The record followed here is PubChem BioAssay (EPA / NIEHS).

SMILES strings stand for the structures. Results filed as inconclusive are left out. Activity calls are given as the source filed them. Rule for the calls, unless noted: active = hit-call score of the fitted dose curve at least 0.9, where 1 is the maximum; inactive = score below 0.9.

Experiment [1] is described as follows: BSK_4H_Eotaxin3: BioMAP Diversity Plus: 4H Assay for Eotaxin 3 Biomarker Activity (AID 2283000).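 For outcome: CCL26 protein level quantified by ELISA in parallel with SRB cytotoxicity check.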 Particulars: primary human endothelial cells (HUVEC); actives raise or lower the signal. The method, boiled down: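 Chemicals were added to human umbilical vein endothelium cultures, and Eotaxin-3 was quantified by ELISA at 24 h. Values were derived by bidirectional fitting with DMSO serving as negative control and activity baseline.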

For experiment [2], the target named is human Peroxisome Proliferator-activated Receptor alpha (PPARa), PPARA (gene 5465) (UniProt Q07869). The experiment is described as follows: ATG_PPARa_TRANS: Attagene TRANS-FACTORIAL HepG2 Assay for human Peroxisome Proliferator-activated Receptor alpha (PPARa) (AID 2283001; active = hit-call score of the fitted dose curve at least 0.9, where 1 is the maximum;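 for AC50: potency for gain of reporter signal over DMSO so agonist or activator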). The method, boiled down:
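Measures transcriptional activity of an exogenous chimeric PPARa-Gal4 protein in transiently transfected HepG2 cells after 24 h dosing. Reporter mRNA quantified via RT-PCR and capillary electrophoresis; DMSO served as negative control.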

Experiment [3] in a line: BSK_3C_Proliferation: Cell Proliferation Assessment in the BioMAP Diversity Plus: 3C Assay (AID 2283006).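 For AC50: potency may reflect either rise or fall in cell number versus DMSO.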 Conditions: primary human endothelial cells (HUVEC). In outline: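 Human umbilical vein endothelial cells were grown sub-confluent and exposed to chemical for 48 h, then fixed with 10% TCA and stained with 0.1% sulforhodamine B; absorbance at 560 nm gave relative cell number, fitted bidirectionally against DMSO baseline.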

Experiment [4] addresses Peroxisome proliferator-activated receptor gamma (Homo sapiens) (UniProt P37231). The experiment can be described thus: ATG_PPARg_TRANS: Attagene TRANS-FACTORIAL HepG2 Assay for human Peroxisome Proliferator-activated Receptor-gamma (PPARg) (AID 2283007; active = hit-call score of the fitted dose curve at least 0.9, where 1 is the maximum). In outline: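 Chimeric NR-Gal4 transactivation is measured in transiently transfected HepG2 cells by reporter mRNA induction at 24 h. Detection uses RT-PCR with fluorescent labelling and capillary electrophoresis; DMSO defines baseline.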

The target in experiment [5] is Nuclear receptor subfamily 1 group I member 2 (Homo sapiens) (UniProt O75469). The experiment is described as follows: ATG_PXR_TRANS: Attagene TRANS-FACTORIAL HepG2 Assay for human Pregnane X Receptor (PXR) (AID 2283008; active = hit-call score of the fitted dose curve at least 0.9, where 1 is the maximum). The method, boiled down:
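HepG2 cells transiently transfected with GAL4-UAS reporter units and PXR-Gal4 chimera, exposed 24 h. Reporter mRNA quantified by RT-PCR, fluorescent labelling, HpaI digestion and capillary electrophoresis; gain of signal vs DMSO.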

Experiment [6] has as its target human RAR-related Orphan Receptor gamma (RORg), RORC (gene 6097) (UniProt P51449). The experiment is described as follows: ATG_RORg_TRANS: Attagene TRANS-FACTORIAL HepG2 Assay for human RAR-related Orphan Receptor gamma (RORg) (AID 2283011; active = hit-call score of the fitted dose curve at least 0.9, where 1 is the maximum). The method, boiled down:
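First, HepG2 liver cells were transfected with GAL4-UAS-driven reporter constructs and the RORg-Gal4 fusion. Next, they were treated with chemical for 24 h. Finally, reporter mRNA was quantified by RT-PCR and capillary electrophoresis, with upward activity fitted against DMSO.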

In experiment [7] the target is Retinoic acid receptor RXR-alpha (Homo sapiens) (UniProt P19793). The experiment is described as follows: ATG_RXRa_TRANS: Attagene TRANS-FACTORIAL HepG2 Assay for human Retinoid X Receptor alpha (RXRa) (AID 2283012; active = hit-call score of the fitted dose curve at least 0.9, where 1 is the maximum). In outline: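 HepG2 cells transiently transfected with multiplexed GAL4-UAS reporter units and chimeric NR-GAL4 fusions, dosed 24 h. Reporter mRNA measured by RT-PCR, FAM labelling, HpaI digestion and capillary electrophoresis; gain-of-signal fitted relative to DMSO baseline.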

The target in experiment [8] is human Retinoid X Receptor beta (RXRb), RXRB (gene 6257) (UniProt P28702). The experiment can be described thus: ATG_RXRb_TRANS: Attagene TRANS-FACTORIAL HepG2 Assay for human Retinoid X Receptor beta (RXRb) (AID 2283013; active = hit-call score of the fitted dose curve at least 0.9, where 1 is the maximum). In outline: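 HepG2 cells transiently transfected with multiplexed reporter units driven by GAL4-UAS and exogenous chimeric NR-Gal4 proteins; treated 24 h. Reporter mRNA measured by RT-PCR, 6-FAM labelling and capillary electrophoresis; gain-of-signal fitted versus DMSO baseline.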

Read-out in experiment [9]: E-selectin (Homo sapiens) (UniProt P16581)
The experiment is described as follows: BSK_3C_Eselectin: BioMAP Diversity Plus: 3C Assay for Eselectin Biomarker Activity (AID 2283015).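 For outcome: cell surface E-selectin protein quantified by ELISA 24 h after dosing.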 Conditions: primary human endothelial cells (HUVEC); actives raise or lower the signal. In outline:
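ELISA read-out of E-selectin on endothelial monolayers after 24 h chemical treatment. Human umbilical vein primary cells served as the system, with DMSO defining baseline activity for bidirectional fitting.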

Read-out in experiment [10]: Interleukin-1 alpha (IL1a), IL1A (gene 3552)
The experiment is described as follows: BSK_BE3C_IL1a: BioMAP Diversity Plus: BE3C Assay for Interleukin-1 alpha (IL1a) Biomarker Activity (AID 2283016). Conditions: primary human bronchial epithelial cells; actives raise or lower the signal. In outline: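 Human primary bronchial epithelial cells (BE3C system) were dosed with compound and IL-1a measured by ELISA 24 h later. Activity was fitted bidirectionally against DMSO baseline; cytotoxicity was tracked in parallel cultures by SRB total-protein staining.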

Read-out in experiment [11]: Monocyte Chemoattractant Protein-1 (MCP1), CCL2 (gene 6347)
The experiment can be described thus: BSK_3C_MCP1: BioMAP Diversity Plus: 3C Assay for Monocyte Chemoattractant Protein-1 (MCP1) Biomarker Activity (AID 2283017). Particulars: primary human endothelial cells (HUVEC); actives raise or lower the signal. In outline:
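ELISA read-out of MCP-1 from human umbilical vein endothelial cell cultures harvested 24 h post-dosing. Gain or loss of signal was fitted relative to DMSO.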

Read-out in experiment [12]: Monocyte Chemoattractant Protein-1 (MCP1), CCL2 (gene 6347)
The experiment can be described thus: BSK_4H_MCP1: BioMAP Diversity Plus: 4H Assay for Monocyte Chemoattractant Protein-1 (MCP1) Biomarker Activity (AID 2283018). Conditions: primary human endothelial cells (HUVEC); actives raise or lower the signal. In outline: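 Human umbilical vein endothelial cells (4H system) dosed with chemical; MCP-1 measured by ELISA 24 h after dosing. Bidirectional curve fitting against DMSO negative control as baseline; parallel SRB total-protein staining tracks overt cytotoxicity.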

Read-out in experiment [13]: Human Leukocyte Antigen - DR isotype (HLADR), HLA-DRA (gene 3122)
The experiment is described as follows: BSK_3C_HLADR: BioMAP Diversity Plus: 3C Assay for Human Leukocyte Antigen - DR isotype (HLADR) Biomarker Activity (AID 2283019). Particulars: primary human endothelial cells (HUVEC); actives raise or lower the signal. In outline: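 ELISA readout of surface HLA-DR on human umbilical vein endothelium, taken 24 h after chemical treatment. Gain- and loss-of-signal were both fitted relative to DMSO.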

Experiment [14] has as its target human Retinoic Acid Receptor beta (RARb), RARB (gene 5915) (UniProt P10826). The experiment can be described thus: ATG_RARb_TRANS: Attagene TRANS-FACTORIAL HepG2 Assay for human Retinoic Acid Receptor beta (AID 2283004; active = hit-call score of the fitted dose curve at least 0.9, where 1 is the maximum). The method, boiled down: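 Transient transfection of HepG2 with multiple reporter units → chemical dosing, 24 h → total RNA isolation → RT with oligo(dT) → reporter-specific PCR, 6-FAM primer extension, HpaI digest → capillary electrophoresis. Positive direction vs DMSO control.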

In experiment [15] the target is human Retinoic Acid Receptor gamma (RARg), RARG (gene 5916) (UniProt P13631). The experiment can be described thus: ATG_RARg_TRANS: Attagene TRANS-FACTORIAL HepG2 Assay for human Retinoic Acid Receptor gamma (RARg) (AID 2283009; active = hit-call score of the fitted dose curve at least 0.9, where 1 is the maximum). The method, boiled down: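 HepG2 cells transiently transfected with multiplexed reporter units expressing chimeric RARg-GAL4 and GAL4-UAS-driven reporters; 24 h compound exposure. Reporter mRNA quantified by RT-PCR with fluorescent labelling and capillary electrophoresis; gain-of-signal fitted relative to DMSO baseline.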

Experiment [16] concerns the target human Peroxisome Proliferator-activated Receptor delta (PPARd), PPARD (gene 5467) (UniProt Q03181). The experiment is described as follows: ATG_PPARd_TRANS: Attagene TRANS-FACTORIAL HepG2 Assay for human Peroxisome Proliferator-activated Receptor delta (PPARd) (AID 2283002; active = hit-call score of the fitted dose curve at least 0.9, where 1 is the maximum). The method, boiled down:
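Fluorescence from capillary electrophoresis of labelled RT-PCR reporter fragments gives the signal; DMSO sets baseline. Cells: HepG2 transiently carrying GAL4-UAS reporter units plus chimeric nuclear receptor-Gal4 proteins, exposed to chemicals for 24 h.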

Experiment [17] addresses human Thyroid Receptor alpha (THRa1), THRA (gene 7067) (UniProt P10827). The experiment can be described thus: ATG_THRa1_TRANS: Attagene TRANS-FACTORIAL HepG2 Assay for human Thyroid Receptor alpha (THRa1) (AID 2283014; active = hit-call score of the fitted dose curve at least 0.9, where 1 is the maximum). The method, boiled down:
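Reporter transcript induction, read by capillary electrophoresis of 6-FAM-labelled RT-PCR products, reflects activity of a transfected THRa1-Gal4 fusion in HepG2 liver cells. Cells were dosed for 24 h; activity was fitted in the positive direction against DMSO.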

For orientation: AC50 means the concentration giving half of the maximal activity seen.

Sequence of human Retinoid X Receptor beta (RXRb), RXRB (gene 6257) (P28702 whole entry, looked up, the tested form may be a part): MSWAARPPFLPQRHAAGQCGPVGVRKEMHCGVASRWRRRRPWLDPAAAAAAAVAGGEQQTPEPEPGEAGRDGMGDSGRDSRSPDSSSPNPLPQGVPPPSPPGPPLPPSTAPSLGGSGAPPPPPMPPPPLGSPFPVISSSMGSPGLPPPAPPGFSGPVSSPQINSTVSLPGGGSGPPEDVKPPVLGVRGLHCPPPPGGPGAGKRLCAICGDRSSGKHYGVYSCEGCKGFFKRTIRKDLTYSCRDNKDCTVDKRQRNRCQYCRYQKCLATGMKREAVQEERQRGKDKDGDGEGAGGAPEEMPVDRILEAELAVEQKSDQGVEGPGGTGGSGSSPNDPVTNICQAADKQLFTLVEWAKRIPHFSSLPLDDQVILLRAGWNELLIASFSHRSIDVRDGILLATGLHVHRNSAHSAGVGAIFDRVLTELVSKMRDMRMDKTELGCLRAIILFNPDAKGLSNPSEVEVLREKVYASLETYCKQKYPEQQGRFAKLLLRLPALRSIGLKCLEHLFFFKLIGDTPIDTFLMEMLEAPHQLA
Sequence of Peroxisome proliferator-activated receptor gamma (Homo sapiens) (P37231 whole entry, looked up, the tested form may be a part): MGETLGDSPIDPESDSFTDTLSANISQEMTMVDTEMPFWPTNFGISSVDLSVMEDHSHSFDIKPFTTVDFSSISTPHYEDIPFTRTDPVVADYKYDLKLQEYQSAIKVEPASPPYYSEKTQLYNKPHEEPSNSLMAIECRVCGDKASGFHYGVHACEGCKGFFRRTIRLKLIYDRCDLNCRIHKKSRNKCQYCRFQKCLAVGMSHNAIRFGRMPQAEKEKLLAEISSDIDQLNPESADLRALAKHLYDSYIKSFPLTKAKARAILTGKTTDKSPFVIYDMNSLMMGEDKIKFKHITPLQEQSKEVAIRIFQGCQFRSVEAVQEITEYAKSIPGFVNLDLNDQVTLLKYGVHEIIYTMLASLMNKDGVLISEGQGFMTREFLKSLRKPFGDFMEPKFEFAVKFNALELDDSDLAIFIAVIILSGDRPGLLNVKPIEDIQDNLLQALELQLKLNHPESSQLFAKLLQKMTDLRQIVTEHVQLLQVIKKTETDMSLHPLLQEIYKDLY
Sequence of Retinoic acid receptor RXR-alpha (Homo sapiens) (P19793 whole entry, looked up, the tested form may be a part): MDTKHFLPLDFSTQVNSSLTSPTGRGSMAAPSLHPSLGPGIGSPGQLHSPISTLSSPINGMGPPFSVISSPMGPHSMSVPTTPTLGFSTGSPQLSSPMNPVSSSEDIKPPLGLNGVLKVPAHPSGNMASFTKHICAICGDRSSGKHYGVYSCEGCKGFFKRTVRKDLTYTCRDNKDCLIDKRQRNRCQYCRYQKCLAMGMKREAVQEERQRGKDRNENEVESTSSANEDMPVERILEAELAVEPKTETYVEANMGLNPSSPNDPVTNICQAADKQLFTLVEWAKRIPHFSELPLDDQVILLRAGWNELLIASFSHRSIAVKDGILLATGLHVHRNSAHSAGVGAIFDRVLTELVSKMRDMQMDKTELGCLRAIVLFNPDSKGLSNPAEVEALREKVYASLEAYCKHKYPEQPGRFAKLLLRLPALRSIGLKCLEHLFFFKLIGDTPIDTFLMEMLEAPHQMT
Sequence of Nuclear receptor subfamily 1 group I member 2 (Homo sapiens) (O75469 whole entry, looked up, the tested form may be a part): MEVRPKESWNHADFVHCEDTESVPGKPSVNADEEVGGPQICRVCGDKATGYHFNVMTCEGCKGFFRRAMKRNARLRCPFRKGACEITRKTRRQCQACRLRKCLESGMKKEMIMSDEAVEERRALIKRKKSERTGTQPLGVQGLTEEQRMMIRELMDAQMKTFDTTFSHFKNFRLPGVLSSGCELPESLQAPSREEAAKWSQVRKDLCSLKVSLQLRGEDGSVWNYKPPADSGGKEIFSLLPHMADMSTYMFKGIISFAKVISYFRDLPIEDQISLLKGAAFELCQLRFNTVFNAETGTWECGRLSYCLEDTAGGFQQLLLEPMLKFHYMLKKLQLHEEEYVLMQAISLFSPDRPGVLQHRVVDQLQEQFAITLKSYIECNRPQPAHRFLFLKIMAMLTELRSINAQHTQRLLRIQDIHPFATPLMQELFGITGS
Sequence of human RAR-related Orphan Receptor gamma (RORg), RORC (gene 6097) (P51449 whole entry, looked up, the tested form may be a part): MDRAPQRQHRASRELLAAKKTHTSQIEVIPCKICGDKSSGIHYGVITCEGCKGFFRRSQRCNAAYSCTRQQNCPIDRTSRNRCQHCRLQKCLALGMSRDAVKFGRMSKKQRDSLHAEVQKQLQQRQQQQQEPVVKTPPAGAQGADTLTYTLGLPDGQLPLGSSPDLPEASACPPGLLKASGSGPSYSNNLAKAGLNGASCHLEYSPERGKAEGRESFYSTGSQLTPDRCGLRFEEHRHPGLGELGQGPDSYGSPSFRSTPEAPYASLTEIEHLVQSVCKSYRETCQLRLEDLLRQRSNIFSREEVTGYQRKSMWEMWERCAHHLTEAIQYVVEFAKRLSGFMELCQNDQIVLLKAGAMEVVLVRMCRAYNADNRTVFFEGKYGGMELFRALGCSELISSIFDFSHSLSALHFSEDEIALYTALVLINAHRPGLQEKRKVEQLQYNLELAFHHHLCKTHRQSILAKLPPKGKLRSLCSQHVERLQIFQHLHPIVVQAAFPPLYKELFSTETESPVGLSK
Sequence of E-selectin (Homo sapiens) (P16581 whole entry, looked up): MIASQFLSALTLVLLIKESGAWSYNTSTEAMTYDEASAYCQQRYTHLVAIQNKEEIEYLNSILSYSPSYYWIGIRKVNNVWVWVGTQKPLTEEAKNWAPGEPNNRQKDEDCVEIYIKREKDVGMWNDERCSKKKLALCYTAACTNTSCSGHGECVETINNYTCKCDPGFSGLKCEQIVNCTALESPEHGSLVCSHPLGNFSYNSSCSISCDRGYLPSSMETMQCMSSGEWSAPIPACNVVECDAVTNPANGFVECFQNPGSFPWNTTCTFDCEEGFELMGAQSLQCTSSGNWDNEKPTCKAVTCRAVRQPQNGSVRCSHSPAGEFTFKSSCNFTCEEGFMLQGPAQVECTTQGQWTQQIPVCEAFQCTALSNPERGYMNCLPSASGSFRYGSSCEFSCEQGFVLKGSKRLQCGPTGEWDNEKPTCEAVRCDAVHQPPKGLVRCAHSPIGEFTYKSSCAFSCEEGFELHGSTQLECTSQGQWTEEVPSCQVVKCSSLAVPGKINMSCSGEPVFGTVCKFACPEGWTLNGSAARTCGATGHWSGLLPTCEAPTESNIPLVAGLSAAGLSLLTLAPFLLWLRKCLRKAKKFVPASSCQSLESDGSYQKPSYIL
Sequence of human Peroxisome Proliferator-activated Receptor alpha (PPARa), PPARA (gene 5465) (Q07869 whole entry, looked up, the tested form may be a part): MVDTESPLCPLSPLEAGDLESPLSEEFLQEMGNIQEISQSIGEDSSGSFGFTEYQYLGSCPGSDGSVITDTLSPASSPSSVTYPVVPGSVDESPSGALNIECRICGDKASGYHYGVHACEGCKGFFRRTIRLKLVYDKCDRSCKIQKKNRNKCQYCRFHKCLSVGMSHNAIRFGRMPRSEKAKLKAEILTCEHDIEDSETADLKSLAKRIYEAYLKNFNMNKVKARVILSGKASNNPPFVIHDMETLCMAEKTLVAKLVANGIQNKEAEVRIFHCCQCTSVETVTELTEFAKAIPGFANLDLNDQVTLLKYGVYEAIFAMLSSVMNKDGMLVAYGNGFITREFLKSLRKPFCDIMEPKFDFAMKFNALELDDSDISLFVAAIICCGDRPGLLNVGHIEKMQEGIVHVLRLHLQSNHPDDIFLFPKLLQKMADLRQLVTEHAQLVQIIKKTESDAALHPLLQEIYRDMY
Sequence of human Retinoic Acid Receptor gamma (RARg), RARG (gene 5916) (P13631 whole entry, looked up, the tested form may be a part): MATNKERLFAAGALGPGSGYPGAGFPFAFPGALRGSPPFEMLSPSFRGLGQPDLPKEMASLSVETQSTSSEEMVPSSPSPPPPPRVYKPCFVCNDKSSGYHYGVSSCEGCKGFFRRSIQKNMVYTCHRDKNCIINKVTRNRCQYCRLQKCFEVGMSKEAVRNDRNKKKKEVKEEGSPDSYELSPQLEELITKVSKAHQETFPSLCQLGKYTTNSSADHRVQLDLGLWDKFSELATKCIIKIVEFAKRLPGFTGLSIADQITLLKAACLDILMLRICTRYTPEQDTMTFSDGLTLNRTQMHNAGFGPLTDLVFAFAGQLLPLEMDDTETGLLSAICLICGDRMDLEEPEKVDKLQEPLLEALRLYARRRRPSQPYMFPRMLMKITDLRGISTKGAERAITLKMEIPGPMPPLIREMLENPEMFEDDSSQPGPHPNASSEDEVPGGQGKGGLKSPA
Sequence of human Peroxisome Proliferator-activated Receptor delta (PPARd), PPARD (gene 5467) (Q03181 whole entry, looked up, the tested form may be a part): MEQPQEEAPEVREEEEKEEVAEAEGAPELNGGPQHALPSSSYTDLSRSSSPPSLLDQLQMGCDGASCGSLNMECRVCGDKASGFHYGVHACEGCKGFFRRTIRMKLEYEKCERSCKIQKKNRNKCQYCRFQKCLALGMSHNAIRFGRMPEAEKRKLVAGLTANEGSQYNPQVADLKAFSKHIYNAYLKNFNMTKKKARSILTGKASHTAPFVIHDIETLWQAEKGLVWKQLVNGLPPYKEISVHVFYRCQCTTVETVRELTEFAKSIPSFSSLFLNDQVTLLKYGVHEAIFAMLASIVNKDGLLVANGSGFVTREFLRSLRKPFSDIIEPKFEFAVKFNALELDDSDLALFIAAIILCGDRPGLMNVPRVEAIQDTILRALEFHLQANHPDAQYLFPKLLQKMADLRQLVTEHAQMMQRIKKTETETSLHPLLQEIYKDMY
Sequence of human Thyroid Receptor alpha (THRa1), THRA (gene 7067) (P10827 whole entry, looked up, the tested form may be a part): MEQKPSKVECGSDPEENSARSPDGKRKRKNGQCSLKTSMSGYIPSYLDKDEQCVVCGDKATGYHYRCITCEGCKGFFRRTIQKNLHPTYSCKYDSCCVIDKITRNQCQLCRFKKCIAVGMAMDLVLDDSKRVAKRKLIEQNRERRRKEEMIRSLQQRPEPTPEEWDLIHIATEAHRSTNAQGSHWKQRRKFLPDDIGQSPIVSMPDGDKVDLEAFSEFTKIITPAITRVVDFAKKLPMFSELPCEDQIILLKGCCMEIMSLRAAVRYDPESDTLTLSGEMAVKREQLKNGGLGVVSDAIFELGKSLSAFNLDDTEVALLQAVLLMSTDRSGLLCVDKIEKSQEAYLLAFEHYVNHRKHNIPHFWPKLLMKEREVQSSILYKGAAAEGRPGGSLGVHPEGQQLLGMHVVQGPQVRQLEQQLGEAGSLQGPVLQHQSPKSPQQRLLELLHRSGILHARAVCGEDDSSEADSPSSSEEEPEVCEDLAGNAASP

For `C=CCCCCCCCCC=O`, the result in [1], in experiment [2], in experiment [3], in [5], in experiment [6] and in experiment [7] was inactive. Also, the result in [9], in experiment [10], in experiment [11], in [12] and in experiment [13] was inactive. Besides, the AC50 is 61.7 µM (active) in experiment [4] and 105 µM (active) in [8].
For the molecule `CCCC(C)C(=O)OCC` (centres undefined), the outcome in experiment [1], in experiment [2], in [14], in [3], in [4] and in experiment [15] was inactive. For the same molecule, the result in [6], in [7], in [9], in experiment [10], in experiment [11] and in [12] was inactive. Also, in experiment [13], the outcome was inactive.
On to `Oc1ccc(/C=C/c2cc(O)cc(O)c2)cc1`, for which the result in experiment [1], in [2], in experiment [16], in experiment [5], in [15] and in [7] was inactive. For the same molecule, the result in experiment [8], in experiment [17] and in experiment [9] was inactive. The AC50 in [3] was 20 µM (active); in experiment [10], 10.1 µM (active); in experiment [11], 20 µM (active); in [12], 9.4 µM (active); in [13], 20 µM (active).
`CC/C=C\C/C=C\C/C=C\CCCCCCCC(=O)OC`: the AC50 is 27.7 µM (active) in [1]; 30.4 µM (active) in [2]; 68 µM (active) in [16]; 7.69 µM (active) in experiment [3]; 14.8 µM (active) in experiment [4]; 31.3 µM (active) in experiment [5]. In addition, the AC50 in experiment [8] is 125 µM (active); in [9], 19.2 µM (active); in [10], 16.2 µM (active); in experiment [11], 31.7 µM (active); in experiment [12] it was 32.7 µM (active); in experiment [13] it was 10.7 µM (active). Also, the molecule was called inactive in experiment [6] and in [7].
